PubChem BioAssay
Values joined by “and” are separate entries in the source; they are usually repeats but may differ in a detail not shown here. Identical values can stand only once. Active and inactive are the calls of the source.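 How the source made its calls, unless noted: active means compounds whose cell count with miR-34 switched on is under 0.7 times the count with it off; inactive means the rest.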 Residues, ends and D or L forms follow the SMILES beside them.

Experiments:
[1] = differential killing of epithelial or mesenchymal cells, primary screen, imaging, PC-3E GFP, TEM4-18 mCherry, co-culture (AID 1345086;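 active means compounds killing one labelled cell type while sparing the other, by normalised counts and ratio limits, not self-fluorescent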;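 on all read-outs here: cells exposed to compound for 72 h before imaging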;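 on red/green cell ratio (normalised): normalised mesenchymal count divided by normalised epithelial count so high means epithelial killing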); conditions: imaging cell counts, at 1 µM; for red/green cell ratio (normalised): actives lie on both sides, counts scaled to control wells, 1 = unselective
[2] = sensitizers of A549 cells to miR-34 induction, primary screen, imaging, A549 dox-inducible miR-34, nuclei and caspase counts (AID 1347080); conditions: A549 miR-34 inducible, Hoechst nuclei count, 48 h
[3] = survival rescue of mitochondrial mutant cells in low glucose, primary screen, MELAS cybrids, Rieske KO mouse fibroblasts, CellTiter-Glo (AID 1508586;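 active means mean z-score across replicates of 1.96 or higher in either the MELAS or the Rieske mutant cell line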;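 further: z relative to plate mean and SD of compound and empty wells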)
[4] = molecular target: NAD(+) hydrolase SARM1 (Homo sapiens) (UniProt Q6SZW1); assay: SARM1 TIR NADase inhibitors, cell lysate, NAD-Glo luminescence (AID 1508614;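 active means compound whose remaining NAD level is above about 45 nM, limit read from the data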); conditions: SAM-TIR HEK293T lysate NADase, at 1 µM, stronger effect = higher value
[5] = liver-stage malaria parasite growth inhibition, primary screen, cell-based, HepG2, luciferase luminescence, HepG2 viability (AID 624349; in the data active means parasite load remaining mostly below about 12%, no sharp cut-off; inactive means mostly above about 10%;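 further: 100% = mean of DMSO negative control wells on the same plate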); conditions: P. berghei liver stage in HepG2, luciferase luminescence, concentration not given here; parasite load remaining: stronger effect = lower value; viability: measured here: HepG2 viability without parasites
[6] = hESC survival regulators, cell-based (AID 493140; call rule not given here;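 further: cells exposed to compounds for four days before counting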); conditions: human embryonic stem cell survival screen; stronger effect = higher value
[7] = viability rescue of complex I mutant cybrids, primary screen, cell-based, galactose medium, ATP luminescence (AID 1645843;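 active means z-score of at least 1.8 in each of two replicates, scored against plate mean and spread of sample wells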;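 further: positive z means more ATP and so rescue of galactose-driven cybrid death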); conditions: complex I mutant cybrid cells, 72 h, stronger effect = higher value
[8] = measured here: epithelial PC-3E GFP cell survival
[9] = measured here: mesenchymal TEM4-18 mCherry cell survival
[10] = stronger effect = lower value, cell number ratio, induced over uninduced
[11] = measured here: relative caspase fold change +Dox/-Dox
[12] = measured here: total cells with miR-34 induction, stronger effect = lower value
[13] = measured here: total cells without miR-34 induction
[14] = MELAS cybrid survival, CellTiter-Glo 48 h, stronger effect = higher value
[15] = Rieske KO mouse fibroblast survival, CellTiter-Glo 72 h

Chain of NAD(+) hydrolase SARM1 (Homo sapiens) (Q6SZW1 whole entry, looked up): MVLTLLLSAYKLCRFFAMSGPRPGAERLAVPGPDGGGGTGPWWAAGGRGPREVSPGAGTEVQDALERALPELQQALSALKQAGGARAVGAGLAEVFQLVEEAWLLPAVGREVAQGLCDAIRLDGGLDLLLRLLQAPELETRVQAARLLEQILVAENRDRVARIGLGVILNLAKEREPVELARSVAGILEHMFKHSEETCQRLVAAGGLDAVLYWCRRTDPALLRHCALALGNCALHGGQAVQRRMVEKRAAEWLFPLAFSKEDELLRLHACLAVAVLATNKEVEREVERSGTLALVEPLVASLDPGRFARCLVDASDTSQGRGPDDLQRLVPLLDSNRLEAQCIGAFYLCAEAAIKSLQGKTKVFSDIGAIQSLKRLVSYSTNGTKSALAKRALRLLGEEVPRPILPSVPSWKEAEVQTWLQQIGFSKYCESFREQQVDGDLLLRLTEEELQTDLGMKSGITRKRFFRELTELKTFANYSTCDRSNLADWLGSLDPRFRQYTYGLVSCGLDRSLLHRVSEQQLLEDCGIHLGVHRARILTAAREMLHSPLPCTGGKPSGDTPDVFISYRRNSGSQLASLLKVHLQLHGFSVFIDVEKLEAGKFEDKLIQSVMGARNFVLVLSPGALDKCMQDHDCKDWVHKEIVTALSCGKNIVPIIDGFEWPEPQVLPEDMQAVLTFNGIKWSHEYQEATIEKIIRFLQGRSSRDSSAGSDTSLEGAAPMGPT

Row | SMILES | red/green cell ratio (normalised) [1] | normalised cell number [1, 8] | normalised cell number [1, 9] | fold change [2, 10] | fold change [2, 11] | cell count [2, 12] | cell count [2, 13] | z-score [3, 14] | z-score [3, 15] | remaining NAD [4] | parasite load remaining [5] | viability [5] | survival [6] | z-score [7]
1 | CCOC(=O)CC(=O)N1CCSC1COc1ccccc1OC (stereo not given) | 1.03 (inactive) | 0.9 | 0.93 | 0.901 (inactive) and 0.963 (inactive) | 1.01 and 0.429 | 7560 and 7640 | 8380 and 7930 | -0.272 (inactive) | -0.0679 | 10 nM (inactive) |  |  |  | 
2 | O=C(Nc1ccccc1)c1ccccc1O | 1 (inactive) | 1.39 | 1.39 | 0.912 (inactive) and 0.877 (inactive) | 0.72 and 3.66 | 7720 and 10000 | 8460 and 11400 | -0.183 (inactive) | -0.206 | 10 nM (inactive) | 67.6% (inactive) | 101% |  | 
3 | O=C1c2ccccc2C(=O)C1c1ccc(Cl)cc1 | 0.87 (inactive) | 1.18 | 1.03 | 0.921 (inactive) | 1.21 | 7610 | 8270 |  |  | 10 nM (inactive) |  |  |  | 
4 | CC(C)Nc1ncccn1 | 0.89 (inactive) | 1.16 | 1.03 | 0.885 (inactive) | 0.978 | 8370 | 9450 |  |  | 10 nM (inactive) |  |  |  | 
5 | CCC(=O)O[C@H](CC(=O)O)C[N+](C)(C)C | 1.18 (inactive) | 1.03 | 1.22 | 0.986 (inactive) | 0.77 | 8930 | 9060 |  |  | 10 nM (inactive) |  |  |  | 
6 | CCC[C@@H]1C[C@@H](C(=O)N[C@@H](C2O[C@H](SC)[C@H](O)[C@@H](O)[C@H]2O)[C@H](C)Cl)N(C)C1 (stereo not given in full) | 1.26 (inactive) | 1.17 | 1.47 | 0.895 (inactive) and 0.881 (inactive) | 1.74 and 1.41 | 9010 and 10700 | 10100 and 12200 | 0.619 (inactive) | -0.624 |  | 39.2% (inactive) and 98.8% (inactive) and 83.4% (inactive) | 46.1% and 89% and 92.6% | 18.7 (inactive) | 
7 | CC(O)(CC(=O)O)CC(=O)O | 1.15 (inactive) | 0.86 | 0.99 | 0.913 (inactive) | 1.16 | 8220 | 9000 |  |  | 10 nM (inactive) |  |  |  | 
8 | CC1(O)CCOC(=O)C1 (stereo not given) | 1.07 (inactive) | 0.95 | 1.02 | 0.969 (inactive) | 0.886 | 8270 | 8540 | -0.827 (inactive) | -0.633 |  | 86.9% (inactive) | 107% |  | 
9 | Cc1ccc(S(=O)(=O)NCl)cc1 | 0.85 (inactive) | 0.97 | 0.83 | 0.925 (inactive) | 0.99 | 8910 | 9630 |  |  | 10 nM (inactive) |  |  |  | 
10 | CCCCCCCCCCCCCCCC(=O)OCC(O)[C@H]1OC(=O)C(O)=C1O (stereo not given in full) | 1.11 (inactive) | 1.1 | 1.22 | 1.02 (inactive) and 0.87 (inactive) | 0.52 and 0.622 | 7640 and 11300 | 7530 and 13000 | -0.179 (inactive) | -0.164 |  | 30.5% (inactive) | 230% |  | 
11 | COc1cc(-c2ccc(N=Nc3ccc4c(S(=O)(=O)O)cc(S(=O)(=O)O)c(N)c4c3O)c(OC)c2)ccc1N=Nc1ccc2c(S(=O)(=O)O)cc(S(=O)(=O)O)c(N)c2c1O | 1.11 (inactive) | 1.16 | 1.29 | 0.857 (inactive) | 0.848 | 8930 | 10400 | -1.41 (inactive) | -1.32 |  | 77.2% (inactive) and 55.6% (inactive) | 74.5% and 64.2% | 5.92 (inactive) | 
12 | CCCCC(CC)CCC(CC(C)C)OS(=O)(=O)O (stereo not given) | 0.93 (inactive) | 1.15 | 1.07 | 0.913 (inactive) | 0.896 | 8490 | 9300 |  |  | 10 nM (inactive) |  |  |  | 
13 | Cc1nccnc1N1CCCCC1 | 1.12 (inactive) | 0.93 | 1.04 | 0.964 (inactive) | 0.767 | 9440 | 9790 |  |  | 10 nM (inactive) |  |  |  | 
14 | C=CCOC(Cn1ccnc1)c1ccc(Cl)cc1Cl (stereo not given) | 1.13 (inactive) | 1.28 | 1.45 | 0.977 (inactive) and 1.23 (inactive) | 0.912 and 0.451 | 7830 and 4360 | 8020 and 3550 | -0.315 (inactive) | -1.27 | 10 nM (inactive) | 62.3% (inactive) and 49.7% (inactive) | 79.2% and 101% | 5.75 (inactive) | 
15 | CC(C)[C@H](N)C(=O)OCC(CO)OCn1cnc2c(=O)[nH]c(N)nc21 (stereo not given in full) | 0.79 (inactive) | 1.28 | 1.01 | 0.935 (inactive) | 0.843 | 8710 | 9320 |  |  | 10 nM (inactive) |  |  |  | 
16 | CO[C@H](C(=O)[C@@H](O)[C@@H](C)O)[C@@H]1Cc2cc3cc(O[C@H]4C[C@@H](O[C@H]5C[C@@H](O)[C@H](O)[C@@H](C)O5)[C@@H](O)[C@@H](C)O4)c(C)c(O)c3c(O)c2C(=O)[C@H]1O[C@H]1C[C@@H](O[C@H]2C[C@@H](O[C@H]3C[C@](C)(O)[C@H](O)[C@@H](C)O3)[C@H](O)[C@@H](C)O2)[C@H](O)[C@@H](C)O1 | 0.96 (inactive) | 0.29 | 0.28 | 0.97 (inactive) | 0.963 | 2240 | 2320 | 7.83 (active) | -1.51 |  | -0.08% (active) | 93% |  | -1.89 (inactive)
17 | Cc1c(C)c2c(c(C)c1O)CCC(C)(C(=O)O)O2 (stereo not given) | 0.84 (inactive) | 1.17 | 0.98 | 0.854 (inactive) | 1.44 | 8370 | 9800 | -0.259 (inactive) | -0.0183 |  | 201% (inactive) and 66.3% (inactive) | 117% and 76.7% | 0.667 (inactive) | 

Row | SMILES | red/green cell ratio (normalised) [1] | normalised cell number [1, 8] | normalised cell number [1, 9] | fold change [2, 10] | fold change [2, 11] | cell count [2, 12] | cell count [2, 13] | z-score [3, 14] | z-score [3, 15] | remaining NAD [4] | parasite load remaining [5] | viability [5] | survival [6] | z-score [7]
18 | CCOC(=O)COc1ccc2c(=O)cc(-c3ccccc3)oc2c1 | 0.96 (inactive) | 0.88 | 0.85 | 0.922 (inactive) | 0.974 | 8170 | 8860 |  |  | 10 nM (inactive) |  |  |  | 
19 | CC(C)[C@H](NC(=O)[C@H](CC(=O)O)NC(=O)[C@H](CCCCN)NC(=O)[C@@H](N)CCCN=C(N)N)C(=O)N[C@@H](Cc1ccc(O)cc1)C(=O)O (H-RKDVY-OH) | 0.91 (inactive) | 1.09 | 0.99 | 0.895 (inactive) | 0.732 | 8230 | 9190 |  |  | 10 nM (inactive) |  |  |  | 
20 | NC1CCN(c2c(F)cc3c(=O)c(C(=O)O)cn(C4CC4)c3c2Cl)C1 (stereo not given) | 1.1 (inactive) and 0.63 (inactive) | 1 and 1.34 | 1.09 and 0.84 | 0.917 (inactive) and 0.881 (inactive) | 1.1 and 1.36 | 7910 and 9140 | 8620 and 10400 | 0.53 (inactive) and 0.358 (inactive) | -0.371 and 0.0233 | 10 nM (inactive) | 12.5% (inactive) | 73% |  | 0.72 (inactive)
21 | Oc1ccc2ccccc2c1 | 0.96 (inactive) | 0.82 | 0.79 | 0.874 (inactive) | 1.01 | 7170 | 8200 |  |  | 10 nM (inactive) |  |  |  | 
22 | CCCCCCCC/C=C\CCCCCCCC(=O)O | 1.2 (inactive) | 0.8 | 0.96 | 0.965 (inactive) and 1.03 (inactive) | 0.674 and 0.77 | 8820 and 6040 | 9140 and 5860 |  |  | 10 nM (inactive) |  |  |  | 
23 | Nc1ccccc1S(N)(=O)=O | 0.77 (inactive) | 1.18 | 0.91 | 0.888 (inactive) | 1.35 | 9840 | 11100 | 0.695 (inactive) | -0.362 |  | 63.3% (inactive) | 93.8% | 5.17 (inactive) | 
24 | OCc1ccccc1 | 0.94 (inactive) | 1.12 | 1.05 | 0.891 (inactive) | 0.934 | 8280 | 9290 |  |  | 10 nM (inactive) |  |  |  | 
25 | O=C(O)Cc1cc(I)c(Oc2ccc(O)c(I)c2)c(I)c1 | 0.98 (inactive) | 1.1 | 1.08 | 1.03 (inactive) and 0.918 (inactive) and 0.892 (inactive) | 0.599 and 1.29 and 1.64 | 7190 and 8760 and 9000 | 6990 and 9530 and 10100 | -0.0879 and -3.89 (inactive) | 5.02 and -3.53 | 10 nM (inactive) | 35.5% (inactive) and 118% (inactive) | 46% and 91.7% | 18.8 (inactive) | 
26 | O=C1C2CC3CC1CC(O)(C3)C2 | 0.85 (inactive) | 1.16 | 0.99 | 0.951 (inactive) | 0.928 | 9100 | 9570 |  |  | 10 nM (inactive) |  |  |  | 
27 | O=C(O)C1CSCN1 (stereo not given) | 0.88 (inactive) | 1.25 | 1.1 | 0.957 (inactive) | 0.618 | 9140 | 9550 |  |  | 10 nM (inactive) |  |  |  | 
28 | FC(F)(Cl)C(F)(F)Cl | 1.02 (inactive) | 0.91 | 0.93 | 0.926 (inactive) | 0.734 | 9510 | 10300 |  |  | 10 nM (inactive) |  |  |  | 
29 | Nc1ccn(C2CSC(CO)O2)c(=O)n1 (stereo not given) | 1 (inactive) | 1.14 | 1.13 | 0.986 (inactive) and 0.882 (inactive) | 1.5 and 0.897 | 10000 and 7840 | 10200 and 8880 | -0.261 (inactive) | 0.414 |  |  |  |  | 1.16 (inactive)
30 | CCN(CC)CCOCCOC(=O)C(CC)(CC)c1ccccc1 | 1.07 (inactive) | 0.85 | 0.9 | 0.879 (inactive) and 0.86 (inactive) | 0.849 and 0.967 | 7300 and 7460 | 8310 and 8670 | -0.986 (inactive) | -0.272 | 10 nM (inactive) |  |  |  | -0.65 (inactive)
31 | Cc1c(O)c(=O)n(-c2ccccc2)n1C | 0.78 (inactive) | 1.09 | 0.85 | 0.946 (inactive) | 1.41 | 8310 | 8790 | 0.46 (inactive) | -0.0513 |  | 37.6% (inactive) and 51.4% (inactive) | 95.8% and 94.4% | 23.9 (inactive) | 
32 | NC(N)=NCC1COC2(CCCCC2)O1 (stereo not given) | 1.08 (inactive) | 1.11 | 1.2 | 0.907 (inactive) | 1.21 | 9550 | 10500 | 0.764 (inactive) | 0.202 | 10 nM (inactive) | 70.3% (inactive) | 91.8% | 5.58 (inactive) | 
33 | CN(C)c1cnccn1 | 1.02 (inactive) | 0.95 | 0.97 | 0.783 (inactive) | 1.07 | 6710 | 8560 |  |  | 10 nM (inactive) |  |  |  | 
